This is an account of results in PubChem BioAssay (Tox21).

The nature of assay [1]: qHTS assay to identify small molecule antagonists of the thyroid receptor (TR) signaling pathway - cell viability counter screen (AID 743064). Further: nearly all actives have a fitted effect of over 50% in size. Further: potency means the concentration at half of the fitted maximal effect. An outline of the steps: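 Rat GH3 pituitary tumor cells stably expressing two TR response elements driving luciferase were plated, rested 4 h, then dosed with library compounds and T3 (1 nM final). After 23.5 h at 37 °C, CellTiter-Fluor was added for 30 min and fluorescence recorded.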
(In general: In qHTS, concentration-response curves come from the screen itself.)

Assay [2] can be described thus: qHTS assay to identify small molecule antagonists of the thyroid receptor (TR) signaling pathway (AID 743065). Further: nearly all actives have a fitted effect of over 55% in size. Further: potency means the concentration at half of the fitted maximal effect. In short, it runs like this: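 GH3.TRE-Luc rat pituitary cells carrying two TR response elements driving luciferase were plated for 4 h, given compound plus 1 nM T3 (final), and incubated 23.5 h at 37 C. ONE-Glo luminescence measured reporter inhibition; CellTiter-Fluor fluorescence tracked cytotoxicity.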

The test system of assay [3] is thyroid hormone receptor (rat, GH3 cells). Nature of the assay: qHTS assay to identify small molecule agonists of the thyroid receptor (TR) signaling pathway (AID 743066; calls by dose curve).
The target in assay [4] is Estrogen receptor (Homo sapiens) (UniProt P03372). Nature of the assay: qHTS assay to identify small molecule antagonists of the estrogen receptor alpha (ER-alpha) signaling pathway (AID 743069; active means well fitted curve in the direction sought with a large enough effect in the signal ratio in the repeat runs, not every such curve was filed as active; the % refers to the signal ratio; further: potency means the concentration at half of the fitted maximal effect). An outline of the steps:
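Estradiol-stimulated ER-alpha-UAS-bla HEK293 cells, 18 hr compound exposure at 37C. LiveBLAzer B/G substrate, 2 hr RT, fluorescence read.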

Assay [5] in a line: qHTS assay to identify small molecule antagonists of the estrogen receptor alpha (ER-alpha) signaling pathway - cell viability counter screen (AID 743074; calls by dose curve;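 further: HEK293 cells carrying ER-alpha-UAS-bla reporter stimulated with 17beta-estradiol; nearly all actives have a fitted effect of over 45% in size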).
Assay [6] deals with Estrogen receptor (Homo sapiens) (UniProt P03372). Nature of the assay: qHTS assay to identify small molecule agonists of the estrogen receptor alpha (ER-alpha) signaling pathway (AID 743075; calls by dose curve;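 further: HEK293 GripTite cells with ER-alpha and UAS-driven beta-lactamase reporter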).
Estrogen receptor (Homo sapiens), sequence (P03372 whole entry, looked up): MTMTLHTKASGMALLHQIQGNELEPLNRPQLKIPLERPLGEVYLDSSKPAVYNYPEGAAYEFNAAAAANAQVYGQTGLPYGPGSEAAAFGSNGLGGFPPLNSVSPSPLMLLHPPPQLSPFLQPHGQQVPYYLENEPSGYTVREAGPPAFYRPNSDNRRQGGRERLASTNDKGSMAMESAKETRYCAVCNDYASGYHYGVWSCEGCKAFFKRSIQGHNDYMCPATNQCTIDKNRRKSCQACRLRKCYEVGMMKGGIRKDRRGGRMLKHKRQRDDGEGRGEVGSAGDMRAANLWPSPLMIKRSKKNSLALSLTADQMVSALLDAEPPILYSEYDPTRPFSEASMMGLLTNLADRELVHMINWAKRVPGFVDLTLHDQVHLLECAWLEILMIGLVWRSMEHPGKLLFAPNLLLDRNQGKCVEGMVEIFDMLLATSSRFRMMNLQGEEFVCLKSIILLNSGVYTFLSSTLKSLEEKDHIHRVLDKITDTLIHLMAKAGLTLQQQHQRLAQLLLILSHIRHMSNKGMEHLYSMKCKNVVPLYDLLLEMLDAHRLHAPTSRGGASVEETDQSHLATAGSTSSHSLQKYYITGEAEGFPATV
For assay [7] the target is unchanged. Nature of the assay: qHTS assay to identify small molecule agonists of the estrogen receptor alpha (ER-alpha) signaling pathway using the BG1 cell line (AID 743079). Further: nearly all actives have a fitted effect of over 20% in size.
Assay [8] can be described thus: qHTS assay to identify small molecule antagonists of the estrogen receptor alpha (ER-alpha) signaling pathway using the BG1 cell line (AID 743080; calls by dose curve;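 further: BG1 cells stimulated with 17beta-estradiol alongside compound; series mostly up to about 70 µM; nearly all actives have a fitted effect of over 25% in size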). An outline of the steps:
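Luminescence from a 4×ERE-luciferase reporter in BG1-Luc-4E2 cells served as read-out. Cells, pre-cultured 5 days in stripped-serum phenol-red-free medium, were exposed to compound with 17beta-estradiol co-stimulation for 21.5 h at 37 C.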

The nature of assay [9]: qHTS assay to identify small molecule antagonists of the estrogen receptor alpha (ER-alpha) signaling pathway using the BG1 cell line - cell viability counter screen (AID 743081).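 Further: compound given together with 17beta-estradiol as the ER stimulus; series mostly up to about 70 µM; nearly all actives have a fitted effect of over 45% in size.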
The next assay addresses Aromatase (Homo sapiens) (UniProt P11511). Nature of the assay: qHTS assay to identify aromatase inhibitors (AID 743083). Further: series mostly up to about 70 µM; nearly all actives have a fitted effect of over 55% in size.

Inconclusive results are not listed. Active and inactive are the calls of the source. Unless noted, the call rests on the fitted dose curve; in most records, active means well fitted curve in the direction sought with a large enough effect in the repeat runs; inconclusive means weak or mixed curves; inactive means no such curve, though single readings can be large; an effect the other way counts as inactive or inconclusive.

Aromatase (Homo sapiens), sequence (P11511 whole entry, looked up): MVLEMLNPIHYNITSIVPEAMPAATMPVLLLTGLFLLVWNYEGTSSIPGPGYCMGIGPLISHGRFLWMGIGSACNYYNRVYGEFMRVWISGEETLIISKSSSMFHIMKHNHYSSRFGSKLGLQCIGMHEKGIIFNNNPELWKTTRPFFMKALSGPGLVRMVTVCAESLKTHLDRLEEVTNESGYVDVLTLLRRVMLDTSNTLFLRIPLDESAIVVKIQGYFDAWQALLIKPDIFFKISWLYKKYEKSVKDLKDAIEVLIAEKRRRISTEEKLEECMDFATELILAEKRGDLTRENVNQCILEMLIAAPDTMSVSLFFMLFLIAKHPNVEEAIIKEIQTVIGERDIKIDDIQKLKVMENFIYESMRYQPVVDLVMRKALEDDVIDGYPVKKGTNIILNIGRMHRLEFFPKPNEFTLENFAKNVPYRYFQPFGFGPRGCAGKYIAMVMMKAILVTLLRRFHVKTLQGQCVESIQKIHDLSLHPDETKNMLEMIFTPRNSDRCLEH

For the compound `C=COCC1CCC(COC=C)CC1` (centres undefined), the Potency result in assay [1], in assay [2], in assay [4], in [5], in [6] and in assay [7] was “inactive” throughout. In addition, the Potency entry in assay [8] was “inactive”. Besides, the compound was called inactive (in [3]; in assay [9]; in the assay with Aromatase (Homo sapiens)).
On to `CCOC(=O)c1ccccc1`, for which the Potency result in assay [1], in [2], in assay [4], in assay [5], in assay [6] and in assay [8] was “inactive” throughout. In addition, the result (in assay [3]; in assay [9]; with Aromatase (Homo sapiens)) was inactive.
As to `CCCCCCCCCCCCCCC(=O)O`, the Potency entry in assay [1], in assay [2], in [4], in [5] and in assay [8] was “inactive” each time. Moreover, the call (in assay [3]; in assay [9]; with Aromatase (Homo sapiens)) was inactive.
With `CC(N)C12CC3CC(CC(C3)C1)C2` (centres undefined), the Potency result in assay [1], in [2], in [4], in assay [5], in assay [6] and in assay [7] was “inactive” throughout. Further, in assay [8], the Potency result was “inactive”. Moreover, the call (in assay [3]; in assay [9]; with Aromatase (Homo sapiens)) was inactive.
As for `CCOc1ccc2nc(S(N)(=O)=O)sc2c1`, the Potency result in [1], in assay [2], in assay [4], in assay [5] and in assay [6] was “inactive” in each case. In addition, the outcome (in assay [3]; in assay [9]; with Aromatase (Homo sapiens)) was inactive.
Regarding `CC(=O)Oc1cccc(C)c1`, the Potency entry in assay [1], in assay [2], in assay [4], in assay [5], in assay [6] and in [7] was “inactive” in each case. For the same compound, in [8], the Potency entry is “inactive”. In addition, the result (in [3]; in assay [9]; with Aromatase (Homo sapiens)) was inactive.
As to `CCC1C(=O)OCC1Cc1cncn1C` (centres undefined), the Potency result in assay [1], in assay [2], in assay [4], in assay [5], in assay [6] and in assay [7] was “inactive” each time. Besides, the Potency entry in [8] was “inactive”. The compound was called inactive (in assay [3]; in assay [9]; with Aromatase (Homo sapiens)).
Turning to `Nc1ccn([C@@H]2O[C@H](CO)[C@@H](O)C2(F)F)c(=O)n1`, the figures for the Potency in assay [1], in assay [2] and in assay [4] were 168 nM (active), 42.2 nM (active) and 4770 nM [inhibitor] (active), respectively. Also, the compound was called inactive (in assay [3]; in assay [9]; with Aromatase (Homo sapiens)). Further, the Potency entry in assay [6] and in assay [7] was “inactive” in each case.
In the case of `C=CC(C)(CCC=C(C)C)OC(=O)CC` (centres undefined), the Potency entry in assay [1], in assay [2], in assay [4], in assay [5], in assay [6] and in assay [7] was “inactive” each time. Also, in assay [8], the Potency result was “inactive”. Further, the result (in assay [3]; in assay [9]; with Aromatase (Homo sapiens)) was inactive.
As for `CCCCCCCCCCCCCCCCCCO`, the Potency result in assay [1], in assay [2], in assay [4], in [5], in assay [6] and in [7] was “inactive” in each case. In assay [8], the Potency result is “inactive”. Moreover, the compound was classed as inactive (in assay [3]; in [9]; with Aromatase (Homo sapiens)).
Regarding `CCOC(=O)COc1cc(-n2ncc(C(F)(F)F)c(C)c2=O)c(F)cc1Cl`, the Potency result in assay [1], in [2], in assay [4], in assay [5], in [6] and in assay [7] was “inactive” each time. Further, the Potency result in [8] is “inactive”. For the same compound, the compound was called inactive (in [3]; in assay [9]; with Aromatase (Homo sapiens)).
As for `CCCCCC(=O)OCCc1ccccc1`, the Potency result in [1], in [2], in [4], in [5], in [6] and in [7] was “inactive” each time. The Potency result in [8] is “inactive”. The compound was classed as inactive (in [3]; in assay [9]; with Aromatase (Homo sapiens)).
As to `CCN[C@@H]1C[C@H](N)[C@@H](OC2OC(CN)=CCC2N)[C@H](O)[C@H]1O[C@H]1OC[C@](C)(O)[C@H](NC)[C@H]1O` (some centres undefined), the Potency result in [1], in assay [2], in assay [5] and in assay [8] was “inactive” each time. For the same compound, the outcome (in [3]; in [9]; with Aromatase (Homo sapiens)) was inactive.
`O=C(O)CNC(=O)c1ccccc1`: the Potency result in assay [1], in assay [2] and in assay [5] was “inactive” in each case. The result (in assay [3]; in assay [9]; with Aromatase (Homo sapiens)) was inactive.
`C=C(C)C(=O)OCC1CCCO1` (centres undefined): the Potency entry in [1], in assay [2] and in assay [5] was “inactive” in each case. The call in [3] and in assay [9] was inactive.
Consider `NC(N)=NCCN1CCCCCCC1`, for which the Potency entry in [1], in [2], in assay [5] and in assay [8] was “inactive” throughout. The compound was classed as inactive (in assay [3]; in [9]; with Aromatase (Homo sapiens)).
As for `CCC(C(=O)NC(=O)NC(C)=O)c1ccccc1` (centres undefined), the Potency entry in assay [1], in assay [2], in [5], in assay [6], in assay [7] and in [8] was “inactive” each time. Further, the compound was classed as inactive (in [3]; in the assay with Aromatase (Homo sapiens)).
`C[N+]12CCC(CC1)C(OC(=O)C(O)(c1ccccc1)c1ccccc1)C2` (centres undefined): the Potency entry in assay [1], in assay [2] and in assay [5] was “inactive” in each case. Further, the call in assay [3] and in assay [9] was inactive.
For the compound `CC(=O)NC(=O)c1ccccc1O`, the Potency entry in assay [1], in [2], in [5], in assay [6], in assay [7] and in assay [8] was “inactive” throughout. Further, the result (in assay [3]; in [9]; with Aromatase (Homo sapiens)) was inactive.
Regarding `O=S(=O)(O)c1cccc(S(=O)(=O)O)c1`, the Potency entry in assay [1], in assay [2], in assay [5], in assay [6], in assay [7] and in assay [8] was “inactive” each time. In addition, the result (in assay [3]; in assay [9]; with Aromatase (Homo sapiens)) was inactive.
On to `CC/C=C\CCOC(C)OCC` (centres undefined), for which the Potency result in assay [1], in assay [2], in assay [5], in assay [7] and in assay [8] was “inactive” throughout. The outcome (in assay [3]; in assay [9]; with Aromatase (Homo sapiens)) was inactive.
As to `Cc1ccccc1N=C(N)N=C(N)N`, the Potency entry in assay [1], in assay [2] and in assay [5] was “inactive” throughout. The compound was called inactive (in assay [3]; in [9]; with Aromatase (Homo sapiens)).
As to `CCOC(=O)c1cnc2c(cnn2CC)c1NN=C(C)C`, the Potency result in [1], in [2], in [5], in [6], in assay [7] and in assay [8] was “inactive” throughout. Besides, the call (in assay [3]; in assay [9]; in the assay with Aromatase (Homo sapiens)) was inactive.
Consider `c1ccc(CCc2ccccc2)cc1`, for which the Potency entry in assay [1], in assay [2] and in assay [5] was “inactive” in each case. For the same compound, the compound was classed as inactive (in assay [3]; in assay [9]; with Aromatase (Homo sapiens)).
Consider `COc1cc(-c2ccc(=O)[nH]n2)ccc1OC(F)F`, for which the Potency entry in [1], in assay [2], in assay [5], in [6] and in assay [8] was “inactive” each time. For the same compound, the call (in assay [3]; in [9]; in the assay with Aromatase (Homo sapiens)) was inactive.
For `O=[N+]([O-])c1ccc(/C=N\O)o1`, the Potency result in assay [1], in assay [2], in assay [5], in assay [6], in assay [7] and in assay [8] was “inactive” in each case. Further, the compound was classed as inactive (in [3]; in assay [9]; with Aromatase (Homo sapiens)).
Turning to `CCCC[N+](C)(CCCC)CCCC`, the Potency result in assay [1], in [2], in assay [5], in assay [6], in assay [7] and in assay [8] was “inactive” in each case. Further, the result (in assay [3]; in assay [9]; with Aromatase (Homo sapiens)) was inactive.
